This is a sample that favours compounds with a hit; in the whole collection about 10% have one here.
ALDH1A1 inh – inhibitors of human aldehyde dehydrogenase 1A1; P00352; Purified ALDH1A1, NADH fluorescence, propionaldehyde substrate; Potency, µM (titrated, usually from 75.3 µM), hits mostly inhibitors; 220,000 tested, 7.3% active
LMNA splice mod – LMNA splicing modulation; HeLa LMNA splicing GFP/RFP minigene ratio, 48 h; Potency, µM (titrated, usually from 46.1 µM), actives largely listed as inhibitors; 200,000 tested, 0.01% active; AID 1487; active = well fitted inhibition curve with a large enough effect in the signal ratio, with a control signal flat, not every such curve was filed as active; inconclusive = small, poorly fitted or top-dose-only effect, or effect the other way, or a change in a side signal; the % refers to the signal ratio
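S3 HeLa cells stably expressing lamin A-EGFP splicing minigene plus DsRed2, 600 cells/well, 48 h compound exposure at 37C. Laser-scanning cytometry; analysed as GFP (500-530 nm)/RFP (575-640 nm) total intensity ratio; 0.5% DMSO vehicle.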
IMPase inh – IMPase inhibition in cells; P97697; CHO-M1 cells, IP1 accumulation, HTRF TR-FRET ratio; inhibition (IP1 accumulation), % at 46.1 µM; 120,000 tested, under 10 active; active = well fitted curve in the direction sought with a large enough effect in the signal ratio, not every such curve was filed as active; inconclusive = small, poorly fitted or top-dose-only effect, or a change in a side signal; inactive = no such curve, though single readings can be large or run the other way; the % refers to the signal ratio;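 also: cells stimulated with carbachol in lithium chloride buffer; higher means more IMPase inhibition seen as more IP1 and lower FRET ratio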
Target sequence (P97697 whole entry, looked up): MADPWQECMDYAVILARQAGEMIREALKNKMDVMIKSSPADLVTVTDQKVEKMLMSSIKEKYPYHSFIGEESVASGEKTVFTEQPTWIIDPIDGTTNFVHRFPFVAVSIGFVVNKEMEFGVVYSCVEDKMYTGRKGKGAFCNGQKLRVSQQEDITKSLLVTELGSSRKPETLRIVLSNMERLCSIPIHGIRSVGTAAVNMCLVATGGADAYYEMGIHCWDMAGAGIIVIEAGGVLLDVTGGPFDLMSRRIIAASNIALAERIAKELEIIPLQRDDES
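Elevated IP1 in lysates lowers TR-FRET signal (665/620 ratio and 620 channel reported). Cells were CHO-M1, given carbachol (50 uM as added) plus 50mM LiCl, pH 7.4, 30 min, 37C; compounds titrated up to 46 uM; AC50 by Hill equation.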
PNC inhibitor – perinucleolar compartment assembly inhibition; AID 2417; 140,000 tested, 3.1% active; activity change (PNC), negative = inhibition, % at 10 µM; PC3M PTB-GFP, PNC prevalence imaging, 16 h; stronger effect = lower value;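 active = readout at or below -70, meaning at least 70% loss of cells showing the perinucleolar compartment, a nuclear body marking cancer cells; inconclusive = readout between -30 and a set limit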
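PC3M cells stably expressing PTB-GFP, 750–1000 cells/well, treated 16 h at 37 °C with compound (23 nl of library stock), in duplicate. After paraformaldehyde fixation and Hoechst stain, imaged at 20x; PNC prevalence scored by image analysis.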
HPGD inh – HPGD (human) dehydrogenase inhibition | P15428 | purified HPGD, NADH fluorescence kinetic, PGE2 substrate | Potency, µM, actives largely listed as inhibitors | 150,000 tested, 4.3% active | AID 894
Target sequence (P15428 whole entry, looked up): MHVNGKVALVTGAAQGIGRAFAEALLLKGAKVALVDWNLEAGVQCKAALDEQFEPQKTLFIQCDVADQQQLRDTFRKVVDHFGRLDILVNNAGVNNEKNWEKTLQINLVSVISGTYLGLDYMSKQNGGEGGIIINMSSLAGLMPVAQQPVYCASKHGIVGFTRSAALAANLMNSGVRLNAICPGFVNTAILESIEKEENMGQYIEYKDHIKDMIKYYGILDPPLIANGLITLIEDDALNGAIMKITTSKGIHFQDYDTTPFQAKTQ
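NADH formation kinetics: reaction with 30 uM PGE2 and 1 mM NAD+ (final), 20 nM enzyme, Tris-HCl pH 8 with Tween 20, after 15 min compound preincubation at room temperature. Fluorescence change, last versus first of five reads.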
KinaseGlo FLuc – blocks Kinase-Glo luciferase, a counter-screen artifact. Q27757. Kinase-Glo luciferase, ATP luminescence, 8 min. Potency, µM (highest dose often 38.3 µM), most hits filed as inhibitors. 200,000 tested, 0.28% active. AID 1379; active = well fitted inhibition curve with a large enough effect; inconclusive = small, poorly fitted or top-dose-only effect; also: nearly all actives have a fitted effect of over 60% in size
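Inhibition of Kinase-Glo luciferase light generation was assessed at 10 uM ATP in pH 7.2 imidazole buffer, with luminescence measured after eight minutes at ambient temperature.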
Of the large screens only hits and unclear results are named; the others gave an inactive call. Unless noted, calls follow the shape of the dose curve; as a rule, active = well fitted inhibition curve with a large enough effect (not every such curve was filed as active); inconclusive = small, poorly fitted or top-dose-only effect, or another doubt; inactive = no such curve, though single readings can be large or run the other way.

COC(=O)c1cccc(N2C(=O)c3ccccc3S2(=O)=O)c1	HPGD inh 25µM
CCn1c(=O)cc(SCC(=O)N2CCCCC2)c2ccccc21	ALDH1A1 inh 20µM, LMNA splice mod inconclusive, IMPase inh inconclusive, HPGD inh 7.9µM
Cc1ccc(-c2cnn(-c3cccc([N+](=O)[O-])c3)c2N)cc1	ALDH1A1 inh inconclusive, PNC inhibitor -87, HPGD inh 35µM
CCCCN(C)CCNC(=O)c1ccc2c(c1)NC(=O)CN2	none (no result: ALDH1A1 inh, IMPase inh, PNC inhibitor, HPGD inh, KinaseGlo FLuc)
C(#Cc1ccc(C#CCN2CCCC2)cc1)CN1CCCC1	LMNA splice mod inconclusive, PNC inhibitor -89.8
Cc1nc(-c2ccccc2)cc(N2CCCC2)n1	none
CC(=O)Nc1ccc(NC(=O)COC(=O)c2c(C)nn(-c3ccccc3)c2C)cc1	ALDH1A1 inh 22µM, LMNA splice mod inconclusive, PNC inhibitor -83 (no result: IMPase inh)
COc1ccccc1CNC(=O)/C=C/c1ccc(Br)o1	ALDH1A1 inh 13µM (no result: LMNA splice mod, IMPase inh, PNC inhibitor, HPGD inh)
Cc1c(C(=O)Nc2ccc(C(C)C)cc2)sc2nc3n(c(=O)c12)CCC3	none (no result: ALDH1A1 inh, IMPase inh, PNC inhibitor, HPGD inh, KinaseGlo FLuc)
CN(C)CCCN=C(N)N	none (no result: LMNA splice mod, IMPase inh, PNC inhibitor)
COc1ccc(CNC(=O)Cn2c(=O)n3nc(-c4cccc(F)c4)nc3c3ccccc32)cc1OC	none (no result: ALDH1A1 inh, IMPase inh, PNC inhibitor, HPGD inh, KinaseGlo FLuc)
Cc1ccc(C2CC(=O)n3nc(-c4ccc(F)cc4)nc3S2)cc1 (stereo not given)	none (no result: ALDH1A1 inh, LMNA splice mod, PNC inhibitor, HPGD inh, KinaseGlo FLuc)
O=C(NCCSc1c[nH]c2ccccc12)c1c(F)cccc1F	none (no result: LMNA splice mod, IMPase inh, PNC inhibitor, HPGD inh, KinaseGlo FLuc)
C=CCN1C(=O)/C(=C\c2ccco2)C(C(=O)OC)=C1C	HPGD inh 32µM (no result: IMPase inh)
CCc1ccc(S(=O)(=O)Nc2cc(SCC(=O)O)c(O)c3ccccc23)cc1	ALDH1A1 inh 14µM (no result: LMNA splice mod, IMPase inh, PNC inhibitor, HPGD inh)
O=C(NC(=S)Nn1cnnc1)c1ccccc1Cl	ALDH1A1 inh 10µM (no result: LMNA splice mod, IMPase inh, PNC inhibitor, HPGD inh)
COC(=O)CC1C(C)(C)C(=O)C2CC3=C(CC[C@]4(C)C3=CC(=O)OC4c3ccoc3)[C@@]1(C)C2=O (stereo not given in full)	none (no result: IMPase inh, PNC inhibitor)
CCCc1cc(C(=O)Nc2sc(C(C)=O)c(C)c2C(=O)OCC)no1	ALDH1A1 inh 25µM, HPGD inh inconclusive
COc1ccc(/C=N\NC(=O)CNC(=O)C(c2ccccc2)c2ccccc2)cc1[N+](=O)[O-]	ALDH1A1 inh 11.2µM, LMNA splice mod inconclusive, PNC inhibitor inconclusive (no result: IMPase inh)
CN1/C(=C/C(=O)C2CC2)C(C)(C)c2ccccc21	none (no result: LMNA splice mod, IMPase inh, PNC inhibitor, HPGD inh)
O=C(NCCc1ccncc1)Nc1ccccc1	PNC inhibitor -100
Cc1cnc2c(c1SCC(=O)NCc1ccc(F)cc1)c(=O)n(C)c(=O)n2C	none (no result: ALDH1A1 inh, IMPase inh, PNC inhibitor, HPGD inh, KinaseGlo FLuc)
O=C1c2oc3ccccc3c(=O)c2C(c2cccc(O)c2)N1CCCN1CCOCC1 (stereo not given)	ALDH1A1 inh inconclusive
CCOC(=O)c1ccc(-n2c(C)ccc2C)cc1	HPGD inh inconclusive (no result: IMPase inh)
O=C(NCCO)C(O)C(O)C(=O)NCCO (stereo not given)	ALDH1A1 inh 17.8µM (no result: IMPase inh, PNC inhibitor, HPGD inh)
C=CCNC(=O)COc1ccc(Br)cc1Cl	PNC inhibitor -113.7, HPGD inh inconclusive
Cc1cnc(CNc2ncnc3ccc(-c4ccc5c(c4)OCO5)cc23)cn1	none (no result: IMPase inh, PNC inhibitor, HPGD inh, KinaseGlo FLuc)
Cc1cc(=Nc2ccc3c(c2)c(N)cc(C)[n+]3C)nc(N)n1C	none (no result: LMNA splice mod, IMPase inh, PNC inhibitor)
Cc1ccc(CN2CCN(/N=C/c3cccs3)CC2)cc1	PNC inhibitor -99 (no result: IMPase inh)
NC(=O)c1ccccc1N/C=C/C(=O)c1cccs1	ALDH1A1 inh inconclusive, PNC inhibitor -93.8, KinaseGlo FLuc inconclusive
CCN(CC)C(=O)c1sc(NC(=O)c2cccnc2)c(C(=O)OC)c1C	ALDH1A1 inh inconclusive, HPGD inh 20µM (no result: IMPase inh)
C=CCNC(=O)c1oc2ccc(S(=O)(=O)N(CC)CC)cc2c1C	ALDH1A1 inh 20µM, HPGD inh 20µM
O=C(CN1CCCCC1)Nc1ccc(N2CCCCCC2)cc1	ALDH1A1 inh inconclusive, LMNA splice mod inconclusive (no result: IMPase inh, PNC inhibitor, HPGD inh)
CSc1nc(N)c2ncn([C@@H]3O[C@H](COP(=O)(O)OP(=O)(O)OP(=O)(O)O)[C@H](O)[C@H]3O)c2n1	LMNA splice mod inconclusive, KinaseGlo FLuc inconclusive (no result: IMPase inh, PNC inhibitor)
COc1ccccc1OCC(=O)N1CCN(c2ccccc2OC)CC1	PNC inhibitor inconclusive
NC(=O)c1ccccc1N/C=C/C(=O)c1ccc(Cl)cc1Cl	ALDH1A1 inh inconclusive, HPGD inh 12.6µM, KinaseGlo FLuc 11.2µM
C[C@H]1Cc2c(-c3ccccc3)nc3c(c2CO1)CN(C(=O)NCc1ccco1)CC3	none (no result: IMPase inh, PNC inhibitor)
COc1ccc(NC(=O)c2nn(C)c3c2CS(=O)(=O)c2ccccc2-3)cc1Cl	none (no result: ALDH1A1 inh, IMPase inh, PNC inhibitor, HPGD inh, KinaseGlo FLuc)
CCc1cccc(NC(=O)Cn2c(=O)n(CC3CCC(C(=O)NCCc4ccccc4)CC3)c(=O)c3ccccc32)c1 (stereo not given)	none (no result: ALDH1A1 inh, LMNA splice mod, PNC inhibitor, HPGD inh, KinaseGlo FLuc)
COc1ccc(-c2noc(-c3ccc(Cl)cc3[N+](=O)[O-])n2)cc1OC	PNC inhibitor inconclusive, HPGD inh 18µM (no result: IMPase inh)
Cc1nc(N)sc1-c1csc(NCc2ccccc2)n1	ALDH1A1 inh 2.24µM, LMNA splice mod inconclusive, HPGD inh 17.8µM
CCCc1nnc(NC(=O)Cn2c(=O)oc3ccccc32)s1	ALDH1A1 inh 10µM, HPGD inh 28µM
Cc1ccc2c(C(=O)CN3CCN(C4CCCCC4)CC3)c(C)[nH]c2c1	ALDH1A1 inh 13µM, PNC inhibitor inconclusive
O=C(NC(=S)Nc1ccc(F)cc1)c1ccc2c(c1)OCCO2	ALDH1A1 inh 12.6µM (no result: LMNA splice mod, IMPase inh, PNC inhibitor, HPGD inh)
